# High-throughput results: PubChem, The Scripps Research Institute Molecular Screening Center
# The entries come from a sample that favours hits as a whole.
# TTR transcr act = TTR transcription activators in neuroblastoma reporter cells, primary screen, cell-based, luminescence, SH-SY5Y, TTR promoter Gaussia luciferase; activation, % at 16.7 µM; AID 1117267, 2014; 92,000 compounds, 1.3% hits; 100% = recombinant luciferase protein wells;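 active = activation above the mean of all tested compounds plus 3 SD, cut at about 9.5% in these data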;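 also: cells exposed to compounds for one day before reading; 0% = median of all test compound wells on the plate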
# TTR inh HuH7 = TTR promoter reporter inhibitors in hepatoma cells, counter-screen for TTR transcription activator project, cell-based, luminescence, HuH7 hepatoma; shares compounds with TTR transcr act; HuH7 TTR promoter-Gaussia luciferase reporter; inhibition, % at 16.7 µM; 1,100 compounds, 4% hits;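 active = average inhibition above the solvent-only control wells' mean plus 3 SD, cut at about 15% in these data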;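 also: 0% = cells with DMSO only and 100% = cells with inhibitor control FD; inhibitors lower well luminescence so higher value means more inhibition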
# TTR up confirm = TTR transcription activators, retest, confirmation, cell-based, luminescence, SH-SY5Y, triplicate; shares compounds with TTR transcr act; SHSY5Y TTR promoter Gaussia luciferase; 100% = purified Lucia enzyme wells, no cells; activation, % at 16.7 µM; 1,100 tested, under 10 active; AID 1117280, 2014;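 active = mean activation above a set limit taken from the earlier primary screen, cut at about 11% in these data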;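 also: 0% = DMSO-treated cells and 100% = recombinant Lucia luciferase without cells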
# Active calls of the source: *.
SMILES,TTR transcr act,others
Cc1ccccc1-c1nn(-c2ccc(F)cc2F)cc1CNCCCN(C)C,5,
Cc1ccccc1Cn1cc(COC(=O)N(C)Cc2ccccc2)nn1,12*,TTR inh HuH7=18*;TTR up confirm=-1
COC(=O)[C@]12CCCCC=C1N(Cc1ccc(OC)cc1)C(=O)[C@@H]2CC(=O)NCCCN1CCCC1=O,2,
Cc1ccc(CN2CCCCC(NC(=O)c3ccc(Br)cc3)C2=O)cc1 (stereo not given),-2,
O=C(NCCOc1ccc(F)cc1)C1CCC(=O)N(Cc2ccc(Cl)cc2)C1 (stereo not given),2,
CCOC(=O)Cn1nc(-c2ccccc2)ccc1=O,0,
Cc1ccc(C)n1-c1ccc(C(=O)NCC2CCCO2)cc1 (stereo not given),2,
COc1cc(OC)cc(C(C)c2ccc(C)cc2)c1 (stereo not given),1,
COc1ccc(NC(=O)Nc2ccc(OC)c(OC)c2)c([N+](=O)[O-])c1,2,
CCCNC(=O)CSc1nc2ccc(OCC)cc2s1,3,
CC1CCCC(NC(=O)c2cc(S(=O)(=O)N3CCCCC3)c[nH]2)C1C (stereo not given),0,
COc1ccc(C(=O)NCCn2cc(SCC(N)=O)c3ccccc32)cc1,0,
Cc1cc(NC(=O)CCOc2ccc(F)cc2)no1,4,
COc1ccc(CCn2c(=S)[nH]c3cc(C(=O)N4CCOCC4)ccc3c2=O)cc1OC,-1,
Cc1ccc(O)c(Cn2nnc3ccccc32)c1,-2,
O=C(NCc1ccc2c(c1)OCO2)C1CCN(S(=O)(=O)N2CCCCC2)CC1,0,
COc1ccc(OC)c(NC(=O)CNC(=O)c2ccc([N+](=O)[O-])cc2)c1,-1,
O=S(Cc1cc(Sc2ccccc2)nc(-c2ccccc2)n1)c1ccccc1 (stereo not given),12*,TTR inh HuH7=12;TTR up confirm=-1
Cc1nc2sc(C(c3ccccc3)N3CC(C)OC(C)C3)c(O)n2n1 (stereo not given),-1,
COc1cccc(C#CC2=CC(=O)CC(C)(C)C2)c1,2,
Cc1cc(C)c(C(=O)N2CCCC(C(=O)c3cc(F)ccc3F)C2)o1 (stereo not given),3,
COC(=O)[C@H](C)NC(=O)[C@@H]1CC=C[C@@H]2CCN(CCc3ccccc3)C(=O)[C@@H]21,-2,
COc1ccccc1N1CCN(C(=O)c2ccc3ncsc3c2)CC1,2,
COC(=O)c1ccc2c(c1C(=O)OC)CN(S(=O)(=O)C(C)(C)C)[C@H]2CCO,-1,
Cc1ccc(-c2nc3cc(C)c(Br)c(C)n3c2CC2CCCCC2)cc1,9.8*,TTR inh HuH7=-9;TTR up confirm=0
SMILES,TTR transcr act,others
C[n+]1c(-c2ccc(C=NNC(=O)c3ccc(C(=O)NN=Cc4ccc(-c5cn6ccccc6[n+]5C)cc4)cc3)cc2)cn2ccccc21,1,
CC1CCCC(C)N1C(=O)COC(=O)c1ccc[nH]c1=O (stereo not given),-2,
C[C@H](CO)N1C[C@H](C)[C@@H](CN(C)S(=O)(=O)c2ccccc2)OCc2cn(nn2)CCCC1=O,-2,
Nc1ncnc2c1ncn2[C@@H]1O[C@H](C(=O)N2CCC[C@@H]2C(=O)OCc2ccccc2)[C@@H](O)[C@H]1O,0,
CC(=O)Nc1ccc(NC(=O)Nc2ccc3c(c2)N(C)C(=O)CS3)cc1,10*,TTR inh HuH7=3;TTR up confirm=-1
Cc1ccccc1C(C(=O)NCc1ccco1)N(CC1CCCO1)C(=O)Cn1nnc2ccccc21 (stereo not given),12*,TTR inh HuH7=-4;TTR up confirm=-1
O=C(OCC#CCSc1nnc(-c2cccc3ccccc23)o1)c1cc(F)c(F)c(F)c1,-2,
CN(C)c1ccc(NC(=O)CSc2nnc(-c3cnccn3)n2C)cc1,0,
Cc1cc(C(=O)OCC(=O)Nc2cccc(S(=O)(=O)N(C)C)c2)c2ccccc2n1,-1,
CN1CCN(c2nc(-c3cccs3)nc3ccccc23)CC1,-1,
COc1ccc2[nH]c3c(Cl)ncnc3c2c1,16*,TTR inh HuH7=19*;TTR up confirm=-1
CCOC(=O)c1cnn(-c2ccccc2)c1NC(=O)c1ccccc1,-1,
O=C(NCc1n[nH]c(=S)n1-c1ccccc1Cl)c1ccc(S(=O)(=O)N2CCCCC2)cc1,0,
Clc1ccccc1OCc1nc(-c2ccc(Br)o2)no1,1,
COc1ccc(S(=O)(=O)N2Cc3ccccc3CC2C(=O)Nc2ccc(O)cc2)cc1OC (stereo not given),1,
C/C(=N\NC(=O)c1c[nH]c2ccccc12)c1ccco1,2,
CC(C)(C)NC(=O)c1nn(Cc2ccccc2)c(=O)c2ccccc12,10*,TTR inh HuH7=-27;TTR up confirm=0
COc1ccc(/C=C(/C#N)C(=O)Nc2cc(C)ccc2C)cc1C(=O)O,-1,
COC(=O)C[C@H]1CC[C@@H]2[C@H](COc3ccc(NC(=O)c4cnccn4)cc3C(=O)N2C)O1,0,
CCOC(=O)CSCC(=O)Nc1ccc(S(=O)(=O)N2CCCCC2)cc1,-2,
Cc1[nH]c2ccccc2c1C(=O)CN1CCCC1,0,
COc1ccc(C(=O)CSc2ncnc3nc[nH]c23)cc1,-1,
NS(=O)(=O)c1ccc(NC(=O)COC(=O)CCC2CCCCC2)cc1,2,
COc1ccc(/C(O)=C2/C(=O)C(=O)N(CCCN3CCOCC3)C2c2ccc(N(C)C)cc2)cc1 (stereo not given),1,
COc1cc2[nH]c(=O)c(C(=O)NCc3ccccc3Cl)c(O)c2cc1OC,2,
SMILES,TTR transcr act,others
N#C/C(N)=C(/C#N)N=Cc1cccc(Cl)c1,4,
CC(=O)Nc1cccc(-c2ccnc3c2CC(C(=O)Nc2cccnc2)O3)c1 (stereo not given),5,
COc1ccc(N(C(C)C(=O)Nc2cccnc2)S(C)(=O)=O)cc1 (stereo not given),4,
COc1cccc(NC(=O)CSc2c3c(nc4ccccc24)CCCC3)c1,9.9*,TTR inh HuH7=-8;TTR up confirm=-2
Cc1occc1CNc1ncnc2ccc(-c3ccc4c(c3)OCO4)cc12,2,
CC(C)(C)S(=O)N1C[C@@H]2CC(=O)C(c3ccccc3)=C2[C@H]1CCO (stereo not given in full),-1,
CCCC(=O)N1CCCC1(C)C(=O)Nc1ccc2cn[nH]c2c1 (stereo not given),1,
O=[N+]([O-])c1cccn2cc(-c3ccc(Br)cc3)nc12,11*,TTR inh HuH7=6;TTR up confirm=-1
CCCn1c(=N)n(CC(=O)c2cccs2)c2ccccc21,4,
NCCNc1ccc2nnnn2n1,19*,TTR inh HuH7=-8;TTR up confirm=3
COP(=O)(O)C[C@@H]1CCc2cc(C)cc([C@H](CC(C)C)NC(=O)OCc3ccccc3)c2O1,1,
Cc1cccc(/C(N)=N/OC(=O)COc2ccc(Cl)c(C)c2)c1,11*,TTR inh HuH7=-10;TTR up confirm=-1
CCc1ccccc1NC(=O)COc1cccc(-n2cnnn2)c1,2,
Cc1nn2cc(-c3ccccc3)nc2[nH]c1=O,10*,TTR inh HuH7=1;TTR up confirm=0
